Screens as filed in PubChem BioAssay.
In the library only some 21% were active in any assay of this set; here they are far more common.
CHX counter: counter-screen hit for Shiga toxin inhibitors, cycloheximide. cell reporter, cycloheximide protein synthesis inhibition counterscreen. max response, %. 300,000 tested, 12% active. AID 2314; in the data active = max response mostly above about 13%, no sharp cut-off; inactive = mostly below about 14%; also: read at 38.3 µM for the half of the compounds with a filed dose; 0% is about no effect
Shiga toxin inh: Shiga toxin inhibition; Vero cells, Shiga toxin protein synthesis inhibition reporter; inhibition, % at 38.7 µM; 290,000 tested, 9.2% active; AID 2315; in the data active = inhibition mostly above about 28%, no sharp cut-off; inactive = mostly below about 43%; also: 0% is about no effect
NS1 function inh: inhibitors of influenza NS1 protein function | Potency, µM (series often up to 46.1 µM), without a hit: top-dose activity, positive = more growth | 270,000 tested, 0.4% active; calls by dose curve; also: potency is read from the fitted curve at half-maximal effect; actives are rising curves; nearly all actives have a fitted effect of over 50% in size
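Recovery from NS1-induced slow growth read by OD600 in budding yeast switched to galactose assay medium (pH 6.0, -URA) at 1:100 dilution. Compound 23 nl per well; the matching strain lacking NS1 serves as control.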
Pf growth 96h: P. falciparum growth inhibition at 96 hours; Potency, µM (series often up to 28.7 µM), inactives show at the top dose activity change, negative = inhibition, usual class: inhibitors; P. falciparum luciferase reporter growth, 96 h; AID 504834; 320,000 tested, 6.9% active; also: potency is read from the fitted curve at half-maximal effect; % is scaled to controls: 0 for no effect and ±100 for the full control effect
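Compounds incubated with erythrocytes infected by luciferase-expressing P. falciparum (2% hematocrit, 0.05% parasitemia final) for 96 hours, 37 C in 5% CO2. Growth inhibition scored as decreased luciferase luminescence.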
SARS PLP yeast: SARS-CoV PLP inhibition in yeast; S. cerevisiae expressing SARS-CoV PLpro, growth rescue; Potency, µM (top dose mostly 32.9 µM), without a hit: at the top dose activity, positive = growth rescue, usual class: activators; 330,000 tested, 0.19% active; calls by dose curve; also: potency is read from the fitted curve at half-maximal effect; 0% is about no effect; nearly all actives have a fitted effect of over 55% in size
Pf growth 48h: P. falciparum growth inhibition at 48 hours (one generation). P. falciparum luciferase growth in erythrocytes, 48 h. Potency, µM (doses to about 28.7 µM), inactives show top-dose activity change, negative = inhibition, most hits filed as inhibitors. AID 504832. 310,000 tested, 5.9% active; also: potency is read from the fitted curve at half-maximal effect; % is scaled to controls: 0 for no effect and ±100 for the full control effect
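Cell-based growth assay: transgenic P. falciparum expressing firefly luciferase, cultured in red cells within RPMI 1640 containing 0.5% w/v Albumax, 24 mM bicarbonate and gentamycin. A drop in luciferase activity indicates inhibition.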
The depositor's hits bear a star; ? = inconclusive; . = no result shown; [ ] = dose if it differs, or a comment. Unless noted, calls follow the shape of the dose curve; as a rule, active = well fitted inhibition curve with a large enough effect; inconclusive = small, poorly fitted or top-dose-only effect, or another doubt; inactive = no such curve, though single readings can be large or run the other way.

SMILES	CHX counter	Shiga toxin inh	NS1 function inh	Pf growth 96h	SARS PLP yeast	Pf growth 48h
CCC(=O)n1nc(-c2cccnc2)nc1NCc1ccccc1	2	9	.	203%	-1%	2%
CCOC(=O)c1c(C)oc2cc(Cl)c(O)c(CN(C)C)c12	39*	69*	-3%	?	1%	?
CCCCNc1c(-c2ccc(OC)c(SC3CCCCC3)c2)nc2cc(C)ccn12	.	.	.	?	4%	9.3µM*
CCc1ccccc1NS(=O)(=O)c1ccc2[nH]cc(C(=O)NC3CCCC3)c(=O)c2c1	-3	-13	0%	-2%	-2%	13µM*
CCC(C)Sc1ccc(-c2nc3cc(C)ccn3c2NC2CCCCC2)cc1 (stereo not given)	.	.	.	.	6%	.
CCOC(=O)C1CCCN(CC(=O)N(C)c2c(N)n(Cc3ccccc3)c(=O)[nH]c2=O)C1 (stereo not given)	.	.	.	.	-1%	.
N#C/C(=N\Nc1ccccc1)C(=N)N1CCCCC1	28*	61*	0%	158%	-7%	.
Cc1ccnc(N2CCCC(C(=O)Nc3ccc(C)c(C)c3)C2)n1 (stereo not given)	-5	15	-2%	24%	0%	?
O=C(Cc1c(O)c2ccccc2[nH]c1=O)NCc1ccccc1F	60*	94*	-4%	-11%	10%	3%
CC(C)(C)c1ccc(C(=O)NCCC(=O)N2CCC3(CC2)NCCc2[nH]cnc23)cc1	-3	-3	6%	-2%	-1%	7%
CC(C)(C)c1ccc(NC(=O)C2CCCN(c3cnccn3)C2)cc1 (stereo not given)	16*	34	-10%	-19%	-31%	?
OCCC1CN(Cc2ccccc2-c2ccco2)CCN1Cc1ccccc1 (stereo not given)	-2	15	3%	9.3µM*	0%	?
N#CCC(CNc1ncc(C(F)(F)F)cc1Cl)OC(=O)c1cccc(C(F)(F)F)c1 (stereo not given)	3	18	-14%	5.9µM*	-15%	?
CNC(=S)N(Cc1cccs1)Cc1cc2ccc(OC)cc2[nH]c1=O	-3	-11	9%	?	18%	?
COc1ccc(CNC(=O)COC(=O)CCN2C(=O)C3CC=CCC3C2=O)cc1OC (stereo not given)	.	.	.	-8%	2%	-17%
Cc1ccc(C)c(NCCC#N)c1	2	6	8%	31%	13%	10%
CCOc1cccc2sc(NC(=O)CCS(=O)(=O)c3ccccc3)nc12	13	5	-7%	?	-4%	?
Cc1cs/c(=N/C(=S)Nc2ccccc2)n1C	101*	143*	-3%	80%	-26%	227%
C=C(C(=O)c1ccccc1)C(C)C(=C)C(=O)c1ccccc1	38*	17	-14%	10µM*	-31%	?
COc1cc(OC)c(/C=N/N2CCN(c3ccccc3OC)CC2)c(OC)c1	24*	65*	-14%	?	-14%	-16%
C[C@H](NC(=O)c1ccco1)C(=O)N1CCCC1	1	-14	-4%	16%	1%	8%
O=C(c1nc(-c2ccccc2)n(-c2ccccc2)n1)N1CCN(S(=O)(=O)c2ccccc2)CC1	1	-14	9%	.	0%	9.3µM*
CCN(C(=O)COC(=O)/C=C/c1ccccc1)C1CCCCC1	-4	2	.	35%	0%	19%
CN(CC(=O)Nc1ccc(Cl)cc1)C(=O)c1cccc(S(=O)(=O)N(C)C)c1	1	-12	-14%	10µM*	10%	?
Cc1cc(-c2ccccc2C(=O)NC2CCCCC2)on1	-1	-10	0%	12%	-1%	26%
SMILES	CHX counter	Shiga toxin inh	NS1 function inh	Pf growth 96h	SARS PLP yeast	Pf growth 48h
Cc1cc(S(=O)(=O)NCc2ccc(S(N)(=O)=O)cc2)c(C)s1	-7	-20	5%	?	-2%	-6%
COc1ccc(NC(=O)c2cc(-c3ccc(OC)c(OC)c3)nc3ccccc23)c(OC)c1	-3	-5	14%	10µM*	-14%	?
COc1ccccc1N1C(=O)C=C(Sc2nc(C)cc(C)n2)C1=O	-1	6	11%	?	0%	?
Cc1nc(NC(=O)/C=C/c2ccc(C(C)(C)C)cc2)sc1C(=O)N(C)C	-4	-3	-4%	-3%	-4%	?
Cc1cc(C)cc(N2C(=O)CC(Sc3ccccc3C(=O)O)C2=O)c1 (stereo not given)	-2	-3	-79%	64%	-8%	50%
Cc1ccc(C(=O)Nc2ccc3c(c2)nc2n3CCSC2)cc1	31*	52	-45%	.	-1%	5%
Nc1cc(-c2ccc(Cl)cc2)nn1-c1ccccc1	43*	72*	.	204%	-2%	231%
O=C(CCc1ccccc1)Nc1ccc(S(=O)(=O)N2CCOCC2)cc1	2	-13	-1%	9%	1%	?
O=C(Nc1ccc(Oc2ccc(NC(=O)Nc3ccccc3Cl)cc2)cc1)Nc1ccccc1Cl	34	34	15%	1.5µM*	11%	1.9µM*
COc1ccc(S(=O)(=O)N(C)c2ccc(C(=O)NCc3ccccn3)cc2)cc1OC	1	-16	-1%	-9%	-5%	-3%
O=C(COc1ccccc1)Nc1ccc(N2CCCCC2)cc1	.	.	.	21%	1%	0%
O=C(COC(=O)c1ccc(O)cc1O)N=c1sccn1Cc1ccccc1Cl	.	.	.	?	-2%	?
CCOC(=O)C1CCN(S(=O)(=O)c2cccc3nonc23)CC1	-3	15	-4%	85%	7%	7%
Nc1ncnc2c1nc(-c1ccccc1)n2[C@H]1O[C@@H](CO)[C@@H](O)[C@H]1O	.	.	0%	.	.	.
CCOC(=O)C1(CCOc2ccccc2)CCN(Cc2cccc(-n3cccn3)c2)CC1	-5	1	-2%	10µM*	0%	?
CCOC(=O)Cn1c(CN(Cc2ccccc2)Cc2ccccc2)nc2c1c(=O)n(C)c(=O)n2C	-4	-7	.	?	-5%	5.9µM*
C=CCNc1nc2c(c(=O)n(C)c(=O)n2C)n1CC(=C)C	1	-7	-4%	?	0%	35%
COc1ccc(N(CC(=O)NCc2ccc(C)cc2)S(=O)(=O)c2ccccc2[N+](=O)[O-])c(OC)c1	0	-2	12%	0%	0%	?
CCc1nnc(NC(=O)CCC(=O)N2CCN(Cc3ccc(F)cc3)CC2)s1	-1	-9	8%	-44%	1%	7%
CC(C)C[C@H](NC(=O)c1[nH]cnc1C(=O)N[C@@H](C)C(=O)OC(C)(C)C)C(=O)OC(C)(C)C	-3	-2	0%	9.3µM*	-2%	7.4µM*
O=C(NCc1nc2ccccc2[nH]1)C1CCCCC1	8	11	0%	154%	0%	11%
COc1cc2c(cc1OC)CN(C(C)C(=O)N1CCc3ccccc31)CC2 (stereo not given)	-3	-14	2%	?	14%	.
CC1Cc2ccccc2N1C(=O)c1ccc(F)c(S(=O)(=O)N2CCOCC2)c1 (stereo not given)	.	.	.	.	-3%	.
CC1=C(C(=O)OCCCCCl)C(c2cc3c(cc2Br)OCO3)NC(=O)N1 (stereo not given)	-2	.	18%	?	-3%	-50%
O=S(=O)(NC1CCCCC1)c1ccc(Br)cc1	1	-23	-63%	36%	-1%	11%
